The nature of experiment [1]: NCI Yeast Anticancer Drug Screen. Data for the rad50 strain (AID 155).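 Further: 0% = growth of vehicle-only cultures of the same strain.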 The settings on record: S. cerevisiae rad50 strain growth inhibition; at 50.0 µM; hits give high values. Put shortly:
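Yeast carrying a defined DNA repair defect were exposed to test compounds, and growth was compared with vehicle-treated controls to give percent inhibition.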

Experiment [2] is described as follows: NCI Yeast Anticancer Drug Screen. Data for the mec2-1 strain (AID 157). The settings on record: S. cerevisiae mec2-1 strain, at 50.0 µM, hits give high values. An outline of the steps:
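Cells of the genetically defined mec2-1 yeast strain are incubated with test compound. Inhibition of growth is calculated against vehicle-treated controls.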

Experiment [3] can be described thus: NCI Yeast Anticancer Drug Screen. Data for the sgs1 mgt1 strain (AID 161).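 Further: 0% = growth of cultures given vehicle only.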 The settings on record: S. cerevisiae sgs1 mgt1 strain, at 50.0 µM, hits give high values. Put shortly:
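Read-out: growth inhibition vs vehicle controls. Cells: mutant yeast strain deficient in DNA damage repair.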

Experiment [4] can be described thus: NCI Yeast Anticancer Drug Screen. Data for the cln2 rad14 strain (AID 165).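 Further: 0% = growth equal to vehicle treated cultures.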 To be noted: S. cerevisiae cln2 rad14 strain, at 50.0 µM, hits give high values. Put shortly:
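The screen exposed genetically defined yeast (cln2 rad14) to test compounds and scored growth inhibition relative to vehicle-treated controls.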

Experiment [5] can be described thus: NCI Yeast Anticancer Drug Screen. Data for the bub3 strain (AID 167). To be noted: S. cerevisiae bub3 mutant strain, at 50.0 µM, hits give high values. An outline of the steps: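 Compounds were applied to a genetically altered yeast strain carrying a cell-cycle control defect. Growth inhibition was scored against vehicle-treated controls.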
Experiment [6] can be described thus: NCI Yeast Anticancer Drug Screen. Data for the mlh1 rad18 strain (AID 175). To be noted: S. cerevisiae mlh1 rad18 strain growth inhibition; at 50.0 µM; hits give high values. Put shortly: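 Compound-treated yeast growth, normalised to vehicle controls. Strain bears defined DNA repair mutations.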

Growth inhibition data for 38 compounds are collected here from PubChem BioAssay (NCI).

This is part of a sample that, as a whole, favours compounds with a hit. Of some 79,000 tested, about 15% had one in any assay. Unmarked numbers belong to inactive results. The source made the active and inactive calls. No stated cut-off is given here; in the data, active means growth inhibition above about 70%; inactive means the rest.

With `CC(C)=C1C(=O)N(C)C(=O)C1C(N)=O` (stereo not drawn), the growth inhibition was 0.1% in experiment [1]; 1.85% in experiment [2]; -15.9% in experiment [3]; -6.05% in experiment [4]; 2.85% in experiment [5]; 11.4% in experiment [6].
For `CCOC(=O)c1c(OC)c(-c2ccccc2)c(=O)n2c3ccccc3n(C)c12`, the growth inhibition in experiment [1] is 18.2%; in experiment [2], 9.05%; in experiment [3] it was -0.2%; in experiment [4] it was -4.1%; in experiment [5], -1.1%; in experiment [6], 9.9%.
For the compound `CC1CCCCC1NC(=O)c1ccccc1` (stereo not drawn), the growth inhibition in experiment [1] was -12%; in experiment [2], -10.6%; in experiment [3], -5.2%; in experiment [4], -34.8%; in experiment [5], -13.7%; in experiment [6], -3.1%.
As for `O=C1O[C@H]2C3C4CCC(C4[C@@H]2I)[C@H]13` (stereo partly drawn), the growth inhibition in experiment [1] was -13.7%; in experiment [2], -13.8%; in experiment [3], -9.1%; in experiment [4], 19.9%; in experiment [5] it was 14.1%; in experiment [6], 16.6%.
Consider `c1ccc2c(c1)[nH]c1ccncc12`, for which the growth inhibition is -0.85% in experiment [1]; 0.1% in experiment [2]; -1.6% in experiment [3]; -40% in experiment [4]; -9.7% in experiment [5]; 3.7% in experiment [6].
In the case of `Cc1cc(C(=O)O)c2c([nH]1)c(C)cc1nc3ccccc3c12`, the growth inhibition is 12.6% in experiment [1]; 5.65% in experiment [2]; -10% in experiment [3]; 12.1% in experiment [4]; 4.95% in experiment [5]; -19.2% in experiment [6].
As for `O=C1C(=O)c2ccccc2C(O)=C1Cc1ccccc1`, the growth inhibition is -15.2% in experiment [1]; 13.8% in experiment [2]; -11.9% in experiment [3]; 7.5% in experiment [4]; -36.8% in experiment [5]; 1.85% in experiment [6].
As for `Cc1ccc(N2CCN(C(=O)c3ccccc3)CC2)cc1`, the growth inhibition in experiment [1] was -16.9%; in experiment [2], 1.55%; in experiment [3] it was -2.45%; in experiment [4], -13.6%; in experiment [5], 16.5%; in experiment [6], -9.35%.
For the compound `OC1(c2ccccc2)c2ccccc2Oc2cc(Cl)ccc21` (stereo not drawn), the growth inhibition in experiment [1] was 9.4%; in experiment [2] it was -0.85%; in experiment [3] it was 2.8%; in experiment [4], 10.3%; in experiment [5], 2.15%; in experiment [6] it was 45.8%.
As to `CCC(=O)OC1=CC(=O)c2ccccc2C1=O`, the growth inhibition was 11.6% in experiment [1]; 12.4% in experiment [2]; 4.7% in experiment [3]; 8.6% in experiment [4]; -15.5% in experiment [5]; 12.6% in experiment [6].
As for `CC(=O)Nc1cccc(/C=C/c2ccc([N+](=O)[O-])cc2)c1`, the growth inhibition is 52.8% in experiment [1]; 42.6% in experiment [2]; 53% in experiment [3]; 32.5% in experiment [4]; 46.4% in experiment [5]; 89.2% (active) in experiment [6].
Regarding `CC1(C)OC(=O)ON(Cc2ccccc2)C1=O`, the growth inhibition in experiment [1] is -4.45%; in experiment [2] it was -2.85%; in experiment [3], 2.2%; in experiment [4] it was 2.35%; in experiment [5], 3.3%; in experiment [6], -13.4%.
In the case of `CC(C)Cc1cn(O)c2nc(=N)nc(N)c-2n1`, the growth inhibition is 4.95% in experiment [1]; -5.6% in experiment [2]; -1.7% in experiment [3]; -13.6% in experiment [4]; 5.8% in experiment [5]; 4% in experiment [6].
On to `COC(=O)C1CCC(C)(C(N)=O)C1(C)C` (stereo not drawn), for which the growth inhibition in experiment [1] is 16%; in experiment [2] it was 3%; in experiment [3] it was -10.9%; in experiment [4], -37.8%; in experiment [5], 5.25%; in experiment [6], 9.7%.
In the case of `CC(C)(C)OC(=O)NC1CCCCC1NC(=O)C(=O)NC1CCCCC1NC(=O)OC(C)(C)C` (stereo not drawn), the growth inhibition in experiment [1] is -17.1%; in experiment [2], -18.7%; in experiment [3] it was -14.8%; in experiment [4], 4.2%; in experiment [5], -10.8%; in experiment [6], -30.3%.
On to `CCCCOC(=O)C(=O)OCCCC`, for which the growth inhibition in experiment [1] is 13.7%; in experiment [2] it was -2.9%; in experiment [3], 3.75%; in experiment [4], 14.8%; in experiment [5], 21.1%; in experiment [6] it was 17.2%.
As for `O=C(O)CNC(=O)CNC(=O)c1ccc2ccccc2n1`, the growth inhibition in experiment [1] was 2.7%; in experiment [2], -4.05%; in experiment [3] it was 11.1%; in experiment [4], 10.7%; in experiment [5], -14.3%; in experiment [6], 15.9%.
As for `O=C(Nc1ccc(NC(=O)Nc2ccc(C3=NCCN3)cc2)cc1)Nc1ccc(C2=NCCN2)cc1`, the growth inhibition in experiment [1] was -7.7%; in experiment [2], 7.15%; in experiment [3], 7.65%; in experiment [4], -1.7%; in experiment [5], -21.1%; in experiment [6] it was -19.6%.
With `COC(=O)C(C(=O)C(=O)Nc1nc2ccc(OC)cc2s1)c1cnc2ccccc2n1` (stereo not drawn), the growth inhibition was -13.2% in experiment [1]; -23.2% in experiment [2]; -45% in experiment [3]; 22.6% in experiment [4]; -7.5% in experiment [5]; -6.15% in experiment [6].
With `CC1CCCC(C(O)(C(=O)O)C2CCCCC2)C1` (stereo not drawn), the growth inhibition in experiment [1] was 23.2%; in experiment [2] it was 12.6%; in experiment [3] it was 22.4%; in experiment [4], 13.1%; in experiment [5] it was 13.1%; in experiment [6], 26.6%.
For `NC(=O)c1csc(N)n1`, the growth inhibition in experiment [1] is 4.4%; in experiment [2] it was 3.95%; in experiment [3] it was 0%; in experiment [4], 3.55%; in experiment [5], 9.3%; in experiment [6] it was -7.7%.
As to `CCCCCCCCCCCCCCCCSc1cccc(C)c1`, the growth inhibition in experiment [1] was 17.7%; in experiment [2], 3.65%; in experiment [3] it was 22.1%; in experiment [4] it was -13.2%; in experiment [5], 1.3%; in experiment [6], 17.1%.
On to `Cc1cc(Cl)c(O)c(-c2cc(-c3ccc([N+](=O)[O-])cc3)c3c(N)[nH]c(=O)nc3n2)c1`, for which the growth inhibition in experiment [1] was 44.1%; in experiment [2], -4.65%; in experiment [3], 35.5%; in experiment [4] it was 6.2%; in experiment [5], 19.6%; in experiment [6], 38%.
For the compound `Cc1cc(=O)oc2c(C)c3oc4c(c3cc12)CN(C)CC4`, the growth inhibition was 26.9% in experiment [1]; 10.9% in experiment [2]; 25.4% in experiment [3]; 20% in experiment [4]; 13.9% in experiment [5]; 25.8% in experiment [6].
Regarding `CCN(CC)C1CS(=O)(=O)OC2=C1CSCC2` (stereo not drawn), the growth inhibition in experiment [1] is -2.4%; in experiment [2] it was 19.1%; in experiment [3], 11.3%; in experiment [4], 3.75%; in experiment [5] it was 4.35%; in experiment [6], -31.5%.
Consider `COc1ccc(CC(C)C(C)Cc2ccc(OC)c(OC)c2)cc1OC` (stereo not drawn), for which the growth inhibition in experiment [1] is 4.9%; in experiment [2] it was 9.15%; in experiment [3] it was 1.6%; in experiment [4], -4.75%; in experiment [5], 4.25%; in experiment [6], -3.6%.
Regarding `CC(=O)Oc1cc(OC(C)=O)c2c(c1C)CC[C@@H]1[C@@H]2CC[C@]2(C)[C@@H](OC(C)=O)CC[C@@H]12`, the growth inhibition in experiment [1] was 18.1%; in experiment [2] it was 10.1%; in experiment [3] it was -0.25%; in experiment [4] it was -17%; in experiment [5], -5.3%; in experiment [6], 34.3%.
Turning to `COc1cc2c(c(OC)c1OC)-c1ccc(SC)c(=O)cc1[C@@H](NC(=O)CO)CC2`, the growth inhibition is 30% in experiment [1]; 14.3% in experiment [2]; 19.6% in experiment [3]; 19.6% in experiment [4]; 21.1% in experiment [5]; 22.2% in experiment [6].
Regarding `CCSC1OC(C(O)CO)C(O)C1NC(=O)C(F)(F)F` (stereo not drawn), the growth inhibition in experiment [1] was 5.65%; in experiment [2] it was 6.05%; in experiment [3] it was 1.5%; in experiment [4], 1.1%; in experiment [5] it was 32%; in experiment [6] it was 12.8%.
As for `COc1ccc(C23OC2Oc2cc(OC4CCCCO4)ccc2C3=O)cc1` (stereo not drawn), the growth inhibition in experiment [1] is 10.1%; in experiment [2], -8.45%; in experiment [3], -6.25%; in experiment [4], -6.4%; in experiment [5] it was 0.35%; in experiment [6], 2.55%.
Take `CCOC(=O)c1cccc(Cl)c1C(=O)O`: the growth inhibition in experiment [1] is -7.75%; in experiment [2] it was -13.1%; in experiment [3], 0.25%; in experiment [4], -29.5%; in experiment [5], -4.05%; in experiment [6] it was -7.75%.
With `CCOC(=O)NC(CCl)NC(=O)OCC`, the growth inhibition in experiment [1] was -11.7%; in experiment [2] it was -5.6%; in experiment [3], -2.05%; in experiment [4] it was -77%; in experiment [5] it was 6.4%; in experiment [6], -35.5%.
With `COC(=O)C(Br)C(Br)c1ccc(OC)c(OC)c1` (stereo not drawn), the growth inhibition in experiment [1] is -5.15%; in experiment [2] it was -9.8%; in experiment [3] it was 13.3%; in experiment [4], -30.6%; in experiment [5], 22.9%; in experiment [6], 16.2%.
As for `CCN(CC)CCOC(=O)c1ccc(N=Nc2ccc(O)cc2)cc1`, the growth inhibition in experiment [1] is 7.25%; in experiment [2], -0.8%; in experiment [3] it was -17.9%; in experiment [4], -6.25%; in experiment [5], 1%; in experiment [6], -5.7%.
Consider `CC(=O)c1ccc([C@H](O)[C@H](CO)NC(=O)C(Cl)Cl)cc1`, for which the growth inhibition is -1.1% in experiment [1]; 0.45% in experiment [2]; 6.95% in experiment [3]; -57.4% in experiment [4]; -21.6% in experiment [5]; -16.2% in experiment [6].
Turning to `CO[C@@H]1O[C@H](C(=O)c2ccccc2)[C@H]2OC(C)(C)O[C@@H]12`, the growth inhibition in experiment [1] was -5%; in experiment [2], -10.7%; in experiment [3] it was 28.3%; in experiment [4], 8.7%; in experiment [5], 19.1%; in experiment [6] it was 16.3%.
Consider `Cc1ccc(NC(=O)c2ccc(Cl)cc2)cc1Cl`, for which the growth inhibition in experiment [1] is 18.9%; in experiment [2] it was 1.35%; in experiment [3] it was 2.95%; in experiment [4], -9.65%; in experiment [5], 13.8%; in experiment [6], -2.3%.
On to `O=Cc1cc2c(cc1Br)OCO2`, for which the growth inhibition is 39.7% in experiment [1]; 16.1% in experiment [2]; 22.3% in experiment [3]; 10.2% in experiment [4]; -25.6% in experiment [5]; 8.3% in experiment [6].
